Inconclusive results are not listed. A call without a number means that no potency is given here. Activity calls are given as the source filed them. Calls follow the shape of the dose curve; as a rule, active = well fitted inhibition curve with a large enough effect; inconclusive = small, poorly fitted or top-dose-only effect, or effect the other way; inactive = flat fitted curve, though single readings scatter.
Assay: VP16 selectivity assay for inhibitors of ROR gamma transcriptional activity
Conditions: Drosophila Schneider Gal4-VP16 UAS-luciferase reporter, 20 h; series mostly up to 92.2 µM
Source text: NIH Molecular Libraries Probe Production Network [MLPCN] NIH Chemical Genomics Center [NCGC] MLPCN Grant: R03 DA026211-01 Assay Provider: Dan Littman, New York University Assay Overview: The retinoic acid-related orphan receptor (ROR) gamma is a transcription factor that has a central role in the differentiation of Th17 cells, a subset of T helper cells that secrete the inflammatory cytokines IL-17, IL-17F, and IL-22. Th17 cells have been implicated in graft versus host disease, autoimmune disease and asthma. ROR gamma is induced in naive T helper cells in the presence of TGF-beta combined with IL-6, IL-21, or IL-23, and thereafter directs the expression of the Th17 lineage cytokines. To identify nonspecific inhibitors, a Drosophila Schneider cell line was stably transfected with two vectors: a gene expressing a fusion of the Gal4 DNA binding domain and VP16 transactivation domain under the control of the metallothionine promoter and a Photinus luciferase reporter regulated by the Gal4 binding site enhancer, UAS. […] Small molecule inhibitors that inhibit components common to the RORgt and VP16 assays, such as the Gal4 DNA binding domain or the UAS luciferase reporter, will be active in both assays and thus scored as nonspecific.
Assay Protocol Summary: For screening, 600 cells in 4 uL/well were dispensed into white solid 1536-well plates (Grenier) using a solenoid-based dispenser. Following transfer of 23 nL compound or DMSO vehicle by a pin tool, the plates were incubated 1 hr at ambient temperature, and 1 uL/well copper sulfate (700 uM final concentration) was added. The plates were centrifuged 15 s at 1000 RPM and incubated 20 hr at ambient temperature. After addition of 1.5 uL Photinus luciferase detection reagent, the plates were incubated 10 min at ambient temperature and then read by an ViewLux (Perkin Elmer) to detect luminescence.
In the case of COc1cc(O)c(C(CC(=O)N2CCCC(CO)C2)c2ccc3c(c2)OCO3)c(OC)c1 (stereo not given), the Potency is reported as “inactive”.
In the case of COc1cc(O)c(C(CC(=O)N2CCCC(c3ccccc3)C2)c2ccc3c(c2)OCO3)c(OC)c1 (stereo not given), the Potency is reported as “inactive”.
With O=C(CCCN1C(=O)/C(=C/c2ccccc2Cl)SC1=S)Nc1cccnc1 the Potency was 28.8 µM (active).
In the case of CC(C)(C)c1ccc(S(=O)(=O)Nc2ccc(C(O)(C(F)(F)F)C(F)(F)F)cc2)cc1, the Potency is reported as 18.2 µM (active).
In the case of COc1cc(O)c(C(CC(=O)N2CCc3ccccc32)c2ccc3c(c2)OCO3)c(OC)c1 (stereo not given), the Potency is reported as “inactive”.
In the case of COC(=O)Cn1c(CN2CCc3ccccc3C2)nc2c1c(=O)n(C)c(=O)n2C, the Potency is reported as 9.11 µM (active).
In the case of CC(C)(C)c1ccc([S+](=O)([O-])Nc2ccccc2C(O)(C(F)(F)F)C(F)(F)F)cc1, the Potency is reported as 11.5 µM (active).
With COc1cc(O)c(C(CC(=O)N2CCC(C)CC2)c2ccc(C)cc2)c(OC)c1 (stereo not given) the Potency was “inactive”.
In the case of COc1ccc(C(CC(=O)N2CCCC(C)C2)c2ccc3c(c2)OCO3)c(O)c1 (stereo not given), the Potency is reported as “inactive”.
For COc1cc(O)c([C@H](CC(=O)N2CC(C)CC(C)C2)c2ccc3c(c2)OCO3)c(OC)c1 (stereo not given in full), the Potency was “inactive”.
For O=C(/C=C/c1ccc(S(=O)(=O)N2CCOCC2)cc1)NC(=S)Nc1ccc(N2CCOCC2)cc1, the Potency was 20.4 µM (active).
For COc1ccc(-c2nnc(-c3ccc(N(C)C)cc3)o2)cc1, the Potency was “inactive”.
With CC(C)(C(=O)Nc1nccs1)C(c1ccccc1)c1ccc(O)cc1 (stereo not given) the Potency was 36.3 µM (active).
In the case of C[C@H]1O[C@@H](O[C@H]2[C@@H](O)C[C@@H](O[C@H]3[C@@H](O)C[C@H](O[C@H]4CC[C@@]5(C)[C@H](CC[C@@H]6[C@@H]5CC[C@]5(C)[C@@H](C7=CC(=O)OC7)CC[C@]65O)C4)O[C@@H]3C)O[C@@H]2C)C[C@H](O)[C@@H]1O, the Potency is reported as “inactive”.
In the case of COc1ccc(CNC(=O)[C@H](Cc2ccccc2)NC(=O)C2CCN(C(=O)[C@@H]3CCCN3C(=O)OC(C)(C)C)CC2)cc1, the Potency is reported as “inactive”.
In the case of COc1cc(OC)c2c(c1)OC(=O)CC2c1ccc2c(c1)OCO2 (stereo not given), the Potency is reported as “inactive”.
With COc1cc(O)c(C(CC(=O)N2CC(C)CC(C)C2)c2ccc(O)cc2)c(OC)c1 (stereo not given) the Potency was “inactive”.
With CC(C)(C)c1ccc(-c2noc(CCC(=O)Nc3cccnc3)n2)cc1 the Potency was 2.04 µM (active).
With CC1CCCN(C(=O)CC(c2ccccc2)c2ccc(O)cc2)C1 (stereo not given) the Potency was “inactive”.
In the case of COC(=O)c1ccc(OCC(=O)c2ccc(O)cc2O)cc1, the Potency is reported as 2.04 µM (active).
In the case of CCOC(=O)Cn1c(CN2CCc3ccccc3C2)nc2c1c(=O)n(C)c(=O)n2C, the Potency is reported as 5.12 µM (active).
For CCOc1ncccc1C(=O)OCC(=O)Nc1ccc(-c2nc3ccc(C)cc3s2)cc1, the Potency was 2.57 µM (active).
In the case of O=C(CCCOc1ccccc1)Nc1nc2ccccc2[nH]1, the Potency is reported as 14.4 µM (active).
For CCn1cc(C(=O)O)c(=O)c2cnc(N3CCN(C(=S)NC(=O)c4ccccc4)CC3)nc21, the Potency was 20.4 µM (active).
With COc1cc(O)c(C(CC(=O)N2CCCC(C)C2)c2ccccc2)c(OC)c1 (stereo not given) the Potency was “inactive”.
For COc1cc(O)c(C(CC(=O)N2CCCC(C)C2)c2ccc(C)cc2)c(OC)c1 (stereo not given), the Potency was 45.7 µM (active).
With COc1cc(O)c(C(CC(=O)N2CCCC(C)C2)c2ccc(C(C)C)cc2)c(OC)c1 (stereo not given) the Potency was 25.7 µM (active).
For COc1ccc(-c2c[n+]3c(n2-c2ccc(C)cc2)CCCCC3)cc1, the Potency was 5.12 µM (active).
In the case of COc1cc(O)c(C(CC(=O)N2CCCC(C#N)C2)c2ccc3c(c2)OCO3)c(OC)c1 (stereo not given), the Potency is reported as “inactive”.
With COc1cc(O)c(C(CC(=O)N2CCCC2)c2ccc3c(c2)OCO3)c(OC)c1 (stereo not given) the Potency was “inactive”.
For COc1cc(O)c(C(CC(=O)N2C[C@H](C)C[C@H](C)C2)c2ccc3c(c2)OCO3)c(OC)c1 (stereo not given in full), the Potency was “inactive”.
For COc1cc(O)c(C(CC(=O)N2CCC(c3ccccc3)CC2)c2ccc3c(c2)OCO3)c(OC)c1 (stereo not given), the Potency was “inactive”.
In the case of CCOc1ccc(-c2cc(CCCC(=O)NCc3cccnc3)no2)cc1, the Potency is reported as 2.88 µM (active).
In the case of COc1cc(O)c(C(CC(=O)N2CCCC(C)C2)c2ccc3c(c2)OCO3)c(OC)c1 (stereo not given), the Potency is reported as “inactive”.
For COc1cc(OC)c(C(CC(=O)N2CCCC(C)C2)c2ccc3c(c2)OCO3)c(OC)c1 (stereo not given), the Potency was 51.2 µM (active).
In the case of COc1cc(O)c(C(CC(=O)N2CCC(C)CC2)c2ccc3c(c2)OCO3)c(OC)c1 (stereo not given), the Potency is reported as “inactive”.
For COc1ccc(C(CC(=O)N2CCCC(C)C2)c2ccccc2)cc1 (stereo not given), the Potency was “inactive”.
For COc1cc(O)c(C(CC(=O)N2CCCC(C(=O)c3ccccc3)C2)c2ccc3c(c2)OCO3)c(OC)c1 (stereo not given), the Potency was “inactive”.
For COc1cc(O)c(C(CC(=O)N2CCCC(COc3ccc(F)cc3)C2)c2ccc3c(c2)OCO3)c(OC)c1 (stereo not given), the Potency was “inactive”.
In the case of COc1cc(O)c(C(CC(=O)N2CCCC(C(=O)N3CCCCC3)C2)c2ccc3c(c2)OCO3)c(OC)c1 (stereo not given), the Potency is reported as “inactive”.

From PubChem BioAssay AID489036 (National Center for Advancing Translational Sciences (NCATS), 2010)
